# Laboratory results reported in PubChem BioAssay (NCATS).
# Inconclusive results are not listed. A call without a number means that no potency is given here. Calls of active or inactive are those of the source. Calls follow the shape of the dose curve; as a rule, active = well fitted curve in the direction sought with a large enough effect; inconclusive = small, poorly fitted or top-dose-only effect, or another doubt; inactive = no such curve, though single readings can be large; an effect the other way counts as inactive or inconclusive.
# Target: Aldehyde dehydrogenase, mitochondrial (Homo sapiens) (UniProt P05091)
# Test: qHTS for Inhibitors of the Aldehyde Dehydrogenase Family (ALDH2) Primary screen (AID 2061308); also: nearly all actives have a fitted effect of over 55% in size
# Conditions: ALDH2 enzyme inhibition qHTS, 1536-well; series mostly up to 56 µM
row,Structure (SMILES),Potency
1,Brc1ccccc1-c1nc(NCc2ccc(-c3cccnc3)cc2)c2ccccc2n1,inactive
2,COc1cccc(C2=Nn3c(nnc3-c3ccccc3O)SC2)c1,inactive
3,Cc1nc(N2CCOCC2)c2nc(-c3ccccc3)n(CCN3CCOCC3)c2n1,inactive
4,Cc1cc(C)nc(NC(=S)N2CCN(c3cccc(OC(F)F)c3)CC2)c1,inactive
5,O=C(CNC(=O)c1ccc(Cl)cc1)OC(C(=O)Nc1cc(C(F)(F)F)ccc1Cl)c1ccccc1 (stereo not given),inactive
6,CC(O)c1cc2c(s1)c1cnn(Cc3ccccc3F)c(=O)c1n2C (stereo not given),inactive
7,CC(C)(C)c1ccc(CSc2nc3ncc(Br)cc3[nH]2)cc1,inactive
8,CCCn1c(-c2ccc(F)cc2)nc2c(N3CCN(Cc4nc(OC)cc(OC)n4)CC3)nc(C)nc21,inactive
9,CN(C)c1cccc(-c2nc(N3CCC(C(N)=O)CC3)ncc2F)c1,inactive
10,Cc1nc(NCCO)c2nc(-c3ccccc3)n(CC3CCN(C)CC3)c2n1,inactive
11,Nc1ccc(S(=O)(=O)N2CCCN(S(=O)(=O)c3ccc4c(c3)OCCO4)CC2)cc1,inactive
12,CS(=O)(=O)c1ccc(C(=O)OCC(=O)N2CCN(CCC3CCCCC3)CC2)cc1[N+](=O)[O-],inactive
13,COc1ccc(CCC(=O)c2c(O)cc(O)cc2O[C@@H]2O[C@H](CO)[C@@H](O)[C@H](O)[C@H]2O)cc1,inactive
14,COc1cc(F)c(F)c(Nc2ccc(I)cc2F)c1NS(=O)(=O)C1(CC(O)CO)CC1 (stereo not given),inactive
15,O=C(Nc1ccc2ccccc2c1)Nc1cccc(-c2ccncc2)n1,inactive
16,CCCn1c(-c2ccc(F)cc2)nc2c(NCCCN3CCOCC3)nc(C)nc21,inactive
17,COc1ccc(C(=O)Nc2nc(-c3ccccc3)cs2)cc1NS(=O)(=O)c1ccc(C)cc1,inactive
18,O=C1c2ccccc2C(=O)N1c1cccnc1,inactive
19,COc1ccc(-c2nnc3n2N=C(c2c(OC)cccc2OC)CS3)cc1OC,inactive
20,N#Cc1ccc(C[C@@H](NS(=O)(=O)c2ccc(C(=O)O)cc2)C(=O)O)cc1,inactive

row,Structure (SMILES),Potency
1,CC(C)(C)c1cc(O)c(CN)c(C(C)(C)C)c1,inactive
2,Cc1cc2c(s1)c1cnn(Cc3ccc(Br)cc3F)c(=O)c1n2C,inactive
3,Cc1cc2c(s1)c1cnn(Cc3ccc(-c4ccccc4)cc3)c(=O)c1n2C,inactive
4,Nc1nc(N)c2c(OCC3CCN(Cc4ccccc4F)CC3)cccc2n1,inactive
5,OCc1cn(Cc2ccc(O)c3ncccc23)cn1,inactive
6,Cc1ccc(C[C@H](C(=O)O)N2C(=O)c3ccc(C(=O)O)cc3C2=O)cc1,inactive
7,COc1ccc(NC(=O)c2cnn3c(C)cc(C)nc23)cc1Cl,inactive
8,COc1cccc(NS(=O)(=O)c2ccc3c(c2)CCC(=O)N3)c1,inactive
9,COC(=O)c1ccc(O)c2ncc(NC3CCNCC3)cc12,inactive
10,COC(=O)c1ccccc1C(=O)Nc1nc(-c2ccccc2)cs1,inactive
11,Cc1ccc(S(=O)(=O)N(C)c2ccccc2C(=O)Nc2nc(-c3ccccc3)cs2)cc1,inactive
12,O=S(=O)(Nc1nccs1)c1ccc(NCc2cccc(O)c2)cc1,inactive
13,C=C(C)C(=O)O[C@H]1CC2=CC(C/C(C)=C\[C@H]3OC(=O)C(=C)[C@H]13)OC2=O (stereo not given in full),inactive
14,NC(=O)c1ccc(-c2noc(-c3ccccc3F)n2)cc1,inactive
15,O=C(c1ccc2c(c1)ncn2-c1cccc(Cl)c1)N1CCCCC1,inactive
16,Nc1cccc(S(=O)(=O)Nc2cnccc2C(=O)Nc2nc(-c3ccccc3)cs2)c1,inactive
17,O=C(Nc1nc(-c2ccccc2)cs1)c1cccc(NS(=O)(=O)c2nccs2)c1,inactive
18,COCCNc1nc(C)nc2c1nc(-c1ccccc1)n2CCN(C)C,inactive
19,COc1ccc(CNc2ccc(-c3nc4ccccc4[nH]3)cc2)cc1OC,inactive
20,COc1cc(OC)cc(-c2nnc3n2N=C(c2c(OC)cccc2OC)CS3)c1,inactive

# Target: Retinaldehyde dehydrogenase 3 (Homo sapiens) (UniProt P47895)
# Test: qHTS for Inhibitors of the Aldehyde Dehydrogenase Family (ALDH1A3) Primary screen (AID 2061315)
# Conditions: ALDH inhibition qHTS; series mostly up to 56 µM
row,Structure (SMILES),Potency
1,Brc1ccccc1-c1nc(NCc2ccc(-c3cccnc3)cc2)c2ccccc2n1,inactive
2,COc1cccc(C2=Nn3c(nnc3-c3ccccc3O)SC2)c1,inactive
3,Cc1nc(N2CCOCC2)c2nc(-c3ccccc3)n(CCN3CCOCC3)c2n1,inactive
4,Cc1cc(C)nc(NC(=S)N2CCN(c3cccc(OC(F)F)c3)CC2)c1,inactive
5,O=C(CNC(=O)c1ccc(Cl)cc1)OC(C(=O)Nc1cc(C(F)(F)F)ccc1Cl)c1ccccc1 (stereo not given),inactive
6,CC(O)c1cc2c(s1)c1cnn(Cc3ccccc3F)c(=O)c1n2C (stereo not given),inactive
7,CC(C)(C)c1ccc(CSc2nc3ncc(Br)cc3[nH]2)cc1,inactive
8,CCCn1c(-c2ccc(F)cc2)nc2c(N3CCN(Cc4nc(OC)cc(OC)n4)CC3)nc(C)nc21,inactive
9,CN(C)c1cccc(-c2nc(N3CCC(C(N)=O)CC3)ncc2F)c1,inactive
10,Cc1nc(NCCO)c2nc(-c3ccccc3)n(CC3CCN(C)CC3)c2n1,inactive
11,Nc1ccc(S(=O)(=O)N2CCCN(S(=O)(=O)c3ccc4c(c3)OCCO4)CC2)cc1,inactive
12,CS(=O)(=O)c1ccc(C(=O)OCC(=O)N2CCN(CCC3CCCCC3)CC2)cc1[N+](=O)[O-],inactive
13,COc1ccc(CCC(=O)c2c(O)cc(O)cc2O[C@@H]2O[C@H](CO)[C@@H](O)[C@H](O)[C@H]2O)cc1,inactive
14,COc1cc(F)c(F)c(Nc2ccc(I)cc2F)c1NS(=O)(=O)C1(CC(O)CO)CC1 (stereo not given),inactive
15,O=C(Nc1ccc2ccccc2c1)Nc1cccc(-c2ccncc2)n1,inactive
16,CCCn1c(-c2ccc(F)cc2)nc2c(NCCCN3CCOCC3)nc(C)nc21,inactive
17,COc1ccc(C(=O)Nc2nc(-c3ccccc3)cs2)cc1NS(=O)(=O)c1ccc(C)cc1,inactive
18,O=C1c2ccccc2C(=O)N1c1cccnc1,inactive
19,COc1ccc(-c2nnc3n2N=C(c2c(OC)cccc2OC)CS3)cc1OC,inactive
20,N#Cc1ccc(C[C@@H](NS(=O)(=O)c2ccc(C(=O)O)cc2)C(=O)O)cc1,inactive

row,Structure (SMILES),Potency
1,CC(C)(C)c1cc(O)c(CN)c(C(C)(C)C)c1,inactive
2,Cc1cc2c(s1)c1cnn(Cc3ccc(Br)cc3F)c(=O)c1n2C,inactive
3,Cc1cc2c(s1)c1cnn(Cc3ccc(-c4ccccc4)cc3)c(=O)c1n2C,inactive
4,Nc1nc(N)c2c(OCC3CCN(Cc4ccccc4F)CC3)cccc2n1,inactive
5,OCc1cn(Cc2ccc(O)c3ncccc23)cn1,inactive
6,Cc1ccc(C[C@H](C(=O)O)N2C(=O)c3ccc(C(=O)O)cc3C2=O)cc1,inactive
7,COc1ccc(NC(=O)c2cnn3c(C)cc(C)nc23)cc1Cl,inactive
8,COc1cccc(NS(=O)(=O)c2ccc3c(c2)CCC(=O)N3)c1,inactive
9,COC(=O)c1ccc(O)c2ncc(NC3CCNCC3)cc12,inactive
10,COC(=O)c1ccccc1C(=O)Nc1nc(-c2ccccc2)cs1,inactive
11,Cc1ccc(S(=O)(=O)N(C)c2ccccc2C(=O)Nc2nc(-c3ccccc3)cs2)cc1,inactive
12,O=S(=O)(Nc1nccs1)c1ccc(NCc2cccc(O)c2)cc1,inactive
13,C=C(C)C(=O)O[C@H]1CC2=CC(C/C(C)=C\[C@H]3OC(=O)C(=C)[C@H]13)OC2=O (stereo not given in full),inactive
14,NC(=O)c1ccc(-c2noc(-c3ccccc3F)n2)cc1,inactive
15,O=C(c1ccc2c(c1)ncn2-c1cccc(Cl)c1)N1CCCCC1,inactive
16,Nc1cccc(S(=O)(=O)Nc2cnccc2C(=O)Nc2nc(-c3ccccc3)cs2)c1,inactive
17,O=C(Nc1nc(-c2ccccc2)cs1)c1cccc(NS(=O)(=O)c2nccs2)c1,inactive
18,COCCNc1nc(C)nc2c1nc(-c1ccccc1)n2CCN(C)C,inactive
19,COc1ccc(CNc2ccc(-c3nc4ccccc4[nH]3)cc2)cc1OC,inactive
20,COc1cc(OC)cc(-c2nnc3n2N=C(c2c(OC)cccc2OC)CS3)c1,inactive
